Measurements as given in PubChem BioAssay AID463173 (ICCB-Longwood Screening Facility, Harvard Medical School, 2010).
Hit rate of the full screen: of about 52,000 compounds, about 4,300 (8.3%) were called active. The sample holds actives, similar compounds and a random draw of the others, so the mix is not that of the screen. Rule as the data show it: active = survival mostly below about 52% (no sharp cut-off); inactive = mostly above about 56%.

test system: DeltatarO mutant; test: S. aureus survival, RN4220 and DeltatarO strains – OD600, teichoic acid synthesis inhibitors, primary screen (AID 463173); details: S. aureus RN4220 wild type/DeltatarO growth, OD600, 18 h, stronger effect = lower value, screened at 18.75 µg/mL (by protocol)

Row | SMILES | survival
1 | Cc1ccc(CCNc2nc3c(S(=O)(=O)c4ccccc4)nnn3c3ccsc23)cc1 | 62% (active)
2 | O=c1c2sc3ccccc3c2n(Cc2cccc(C(F)(F)F)c2)c(=O)n1-c1ccccc1 | 73% (inactive)
3 | CCN(CC)CCN1C(=O)c2ccccc2NC1c1ccccc1F (stereo not given) | 106% (inactive)
4 | COc1ccc(NC(=O)c2oc3ccccc3c2NC(=O)c2cccc(F)c2)c(OC)c1 | 95% (inactive)
5 | CCOc1ccccc1N1CC(c2nc3ccccc3n2CCCOc2ccccc2)CC1=O (stereo not given) | 68% (inactive)
6 | CCc1ccccc1NC(=O)Cn1nnc(C(=O)NCc2ccco2)c1N | 93% (inactive)
7 | C=Cc1ccc(CSc2nnc(C)n3c2cc2occc23)cc1 | 42% (active)
8 | CCOc1ccc(CC(=O)NCCc2csc(-c3ccc(C)cc3)n2)cc1 | 88% (inactive)
9 | CCOc1ccccc1CNC(=O)c1ccc(NC(=O)N2CCSc3ncccc32)cc1 | 79% (inactive)
10 | Cc1ccc(CNC(=O)c2cc(-c3ccc(Cl)cc3)on2)cc1 | 93% (inactive)
11 | CCCOc1ccc(C2C(=O)N(C3CCC(C)CC3)CC(=O)N2CCC2=CCCCC2)cc1OC (stereo not given) | 80% (inactive)
12 | Cn1cccc1C(C(=O)NC1CCCCC1)N(C(=O)Cn1nnc2ccccc21)c1cnc2ccccc2c1 (stereo not given) | 112% (inactive)
13 | Cc1ccc(NC(=O)CN2C(=O)c3ccccc3Sc3ccc(C(=O)N4CCCC4)cc32)cc1 | 76% (inactive)
14 | CC(CCc1ccccc1)NC(=O)Cn1ncc2c3ccccc3n(Cc3cccc(Cl)c3)c2c1=O (stereo not given) | 95% (inactive)
15 | CN1CCN(C(c2cccc(Br)c2)c2sc3nc(-c4ccco4)nn3c2O)CC1 (stereo not given) | 70% (inactive)
16 | Cc1ccccc1NC(=O)NCCc1c[nH]c2ccccc12 | 47% (inactive)
17 | N=c1n(CCO)c2ccccc2n1CCOc1ccc(F)cc1 | 40% (active)
18 | COc1ccc(NC(=O)CSc2nnc3scc(-c4ccc(Cl)cc4)n23)cc1 | 95% (inactive)
19 | CC(=O)N(Cc1cccnc1)c1nc2c(F)cc(F)cc2s1 | 89% (inactive)
20 | COC(=O)c1cc2sc(C)cc2n1Cc1cccc(OC)c1 | 1% (active)
21 | Cc1ccc(NC(=O)C2CCN(c3nc4ccccc4nc3C(F)(F)F)CC2)cc1F | 46% (active)
22 | COc1ccc(-c2cnnn2-c2ccc(NC(=O)c3ccccc3OC)cc2)cc1 | 107% (inactive)
23 | CCOc1ccc(-c2c(C)nn3c(C)c(C(=O)NCc4cccc(OC)c4)cnc23)cc1OCC | 77% (inactive)

Row | SMILES | survival
24 | O=C(NCc1ccccc1)N1CCc2c(sc3c2CCCC3)C1c1ccccc1 (stereo not given) | 75% (inactive)
25 | C=C(C)Cn1c(SCC(=O)c2ccccc2)nc2sc3c(c2c1=O)CCCC3 | 69% (inactive)
26 | CCN(C(=O)c1cc2c(s1)-c1c(C)cccc1OC2)c1cc(C)ccc1C | -1% (active)
27 | COc1cc2c(C(=O)N3CCN(c4ccc(F)cc4)CC3)cn(CC(C)C)c(=O)c2cc1OC | 56% (inactive)
28 | Cc1cc(C)c(S(=O)(=O)Nc2ccc3oc(C)c(C(=O)OC(C)C)c3c2)cc1C | 48% (active)
29 | O=c1c(N2CCc3ccccc3C2)csc2ccc(Br)cc12 | 78% (inactive)
30 | COc1ccc(OC)c(NC(=O)C2CCN(S(=O)(=O)c3ccc4c(c3)CCCC(=O)N4)CC2)c1 | 88% (inactive)
31 | CCc1ccc(NC(=O)Cn2c(=O)c3cccn3c3ccccc32)cc1 | 56% (inactive)
32 | Cc1cccc(CSc2ncc(Cl)c(C(=O)Nc3sc4c(c3C(N)=O)CCCC4)n2)c1 | 112% (inactive)
33 | NNc1nc2ccccc2c(=O)n1Cc1ccccc1 | 100% (inactive)
34 | CCOc1ccc(NC(=O)c2c(NC(=O)Cc3ccccc3)sc3c2CCCC3)cc1 | 45% (active)
35 | CCOc1ccc(CN2CCN(Cc3ccc4c(c3)c3ccccc3n4CC)CC2)cc1 | 0% (active)
36 | Cc1[nH]c2ccccc2c1C1(O)C(=O)Nc2ccc(Cl)cc21 (stereo not given) | 66% (inactive)
37 | CN(C)c1ccc(-c2nc3ccc(Cl)cn3c2Nc2ccc3c(c2)OCCO3)cc1 | 143% (inactive)
38 | CCNC(=O)CC1C(=O)N(c2cccc(OC)c2)C(=O)N1Cc1ccc(OC)c(OC)c1 (stereo not given) | 80% (inactive)
39 | CCCc1cc(=O)[nH]c2nnc(SCCC(C)C)n12 | 90% (inactive)
40 | CC1CCCCN1C(=O)CN1CCSc2ccccc21 (stereo not given) | 74% (inactive)
41 | CC(C)c1ccc(NC(=O)CN2CCC(n3nnc4ccccc43)CC2)cc1 | 69% (inactive)
42 | CSc1nnc2[nH]c(=O)cc(C)n12 | 69% (inactive)
43 | COc1ccc(-c2cc(C(F)(F)F)nc(SCCC(=O)Nc3ccc(NC(C)=O)cc3)n2)cc1 | 61% (inactive)
44 | CCOc1ccccc1NC(=O)COc1cccc2c(=O)n(CCOC)ccc12 | 70% (inactive)
45 | CCC1(c2csc(Nc3ccccc3C)n2)CCC(=O)O1 (stereo not given) | 89% (inactive)
46 | N#CSc1cnc(NC2CCCCC2)s1 | 1% (active)

Row | SMILES | survival
47 | Cc1ccc(CSc2nc3ccc(NC(=O)COc4ccccc4)cc3s2)cc1 | 87% (inactive)
48 | CCOC(=O)c1ccc(NC(=O)C2CCCN(c3ccc(Sc4ccc(C)cc4)nn3)C2)cc1 (stereo not given) | 43% (inactive)
49 | Cc1ccc(-c2nn(-c3ccccc3)c3[nH]c(=O)c(CNCCN4CCOCC4)cc23)cc1 | 115% (inactive)
50 | CCOc1ccc(-c2cc(C(=O)N3CCN(c4cc(Cl)ccc4C)CC3)c3ccccc3n2)cc1 | 58% (inactive)
51 | Cc1cccc(CSc2nc3c(c(=O)[nH]2)C(c2cccc(O)c2)CC(=O)N3)c1 (stereo not given) | 110% (inactive)
52 | COc1ccc(CN2CCc3c(c(=O)n4ncc(C(=O)N5CCN(c6ccccc6F)CC5)c4n3C)C2)cc1 | 88% (inactive)
53 | CCn1c(=O)cc(SCC(=O)NCc2ccc(C)cc2)c2ccccc21 | 84% (inactive)
54 | COc1ccc(-c2[nH]c3c(c2-c2c(-n4cccc4)n(C)c(=O)[nH]c2=O)c(=O)[nH]c(=O)n3C)cc1F | 63% (inactive)
55 | CC(NC(=O)C1CCN(C(=O)c2ccc(-n3ccc4ccccc43)s2)CC1)c1ccccc1 (stereo not given) | 79% (inactive)
56 | O=C(NC1CCCCC1)c1ccc(Cn2c(SCc3cccc(F)c3)nc3cccnc32)cc1 | 81% (inactive)
57 | COC(=O)c1c(NC(=O)COc2c(C)cccc2C)sc2c1CCCC2 | 2% (active)
58 | Cc1ccc(-n2nc(C)c3c(C)cc(=O)n(CC(=O)N4CCCc5ccccc54)c32)cc1 | 80% (inactive)
59 | COc1cc(Cl)c(C)cc1NC(=O)c1cc(S(=O)(=O)N2CCCC2)ccc1F | 37% (active)
60 | OCCN(CCO)c1ncnc2c1cnn2-c1ccc(F)cc1 | 6% (active)
61 | O=C(NCCn1cc(SCc2ccc(F)cc2)c2ccccc21)c1cccs1 | 50% (inactive)
62 | CCOc1ccc(NC(=O)C(=O)NCCc2csc3nc(-c4ccccc4F)nn23)cc1 | -1% (active)
63 | CCN(CC)c1ccc(NC(=O)C(NS(=O)(=O)c2cccs2)C(C)C)c(C)c1 (stereo not given) | 141% (inactive)
64 | Cc1ccc(NC(c2cccc(Cl)c2)c2nnc(-c3ccccc3)o2)cc1F (stereo not given) | 99% (inactive)
65 | O=c1n(Cc2ccc(F)cc2Cl)c2ccccc2c2nc(-c3ccccc3)nn12 | 125% (inactive)
66 | O=C(CSc1nc2ccccc2o1)Nc1ccc(S(=O)(=O)NC2CCCC2)cc1 | 66% (inactive)
67 | COc1ccccc1N1CCN(S(=O)(=O)c2c(C)sc3ncn(CC(=O)Nc4ccc(C)cc4Br)c(=O)c23)CC1 | 73% (inactive)
68 | COc1ccc(CN(CCC(c2ccc3c(c2)OCO3)c2ccccc2OC)C(C)=O)cc1 (stereo not given) | 19% (active)
69 | COc1ccccc1N1CCN(c2nc3ccc(C)cc3n3nnnc23)CC1 | 128% (inactive)

Row | SMILES | survival
70 | Cc1cccc(NC(=O)N2CCC(CN3CCCCCC3)CC2)c1C | 81% (inactive)
71 | Cc1ccc(CSc2nnc(-c3ccc(O)cc3)o2)cc1 | 84% (inactive)
72 | Cn1ncc(C(=O)N2CCN(c3ccccc3)CC2)c1C1CCN(C(=O)OC(C)(C)C)CC1 | 78% (inactive)
73 | CCN(CC)c1ccc(NC(=O)c2cnn3c(C(F)F)cc(-c4ccccc4)nc23)cc1 | 59% (active)
74 | CCC(=O)N1CCc2cc(Br)cc(S(=O)(=O)CCC(=O)NCc3ccc(Cl)cc3)c21 | 78% (inactive)
75 | Cc1ccc(NCc2nnc(SCC(=O)N3CCOCC3)o2)c(C)c1 | 74% (inactive)
76 | CCC(Oc1ccccc1)C(=O)Nc1nnc(S(=O)(=O)Nc2ccccc2)s1 (stereo not given) | 40% (active)
77 | CCc1nnc(NC(=O)c2nc(SCc3ccccc3F)ncc2Cl)s1 | 31% (active)
78 | CCCN(CCC)CN1C(=O)S/C(=C/c2ccc(N(CC)CC)cc2)C1=O | 68% (inactive)
79 | Cc1ccc2cc(CN(C(=O)c3cccc(Cl)c3)c3ccccc3)c(=O)[nH]c2c1 | 74% (inactive)
80 | CCOc1ccc(NC(=O)Cn2c(=O)n(-c3cccc(OC)c3)c(=O)c3c4c(sc32)CCCC4)cc1 | 95% (inactive)
81 | CCSc1nnc2c(n1)OC(c1ccc(C)cc1)N(C(C)=O)c1ccccc1-2 (stereo not given) | 55% (inactive)
82 | Cc1nc2cccnc2n1-c1cccc(C(=O)NCCN(C)C)c1 | 74% (inactive)
83 | COc1cccc(C(=O)c2sc(Nc3ccc(F)c(Cl)c3)nc2N)c1 | 55% (inactive)
84 | O=C1C2C3c4ccccc4C(c4ccccc43)C2C(=O)N1C(CO)(CO)CO (stereo not given) | 102% (inactive)
85 | Cc1ccc(C(=O)O)cc1NC(=O)c1nsc2ccccc12 | 103% (inactive)
86 | COc1ccc(NC(=O)COc2ccc(-c3nn(C)c(=O)c4ccccc34)cc2)cc1 | 75% (inactive)
87 | COc1ccc(NC(=O)c2c(NC(=O)COc3ccccc3)sc3c2CCCCC3)cc1 | 72% (inactive)
88 | Cc1cccc(NC(=O)CN2C(=O)c3ccccc3Sc3ncccc32)c1C | 90% (inactive)
89 | COc1cccc(CNC(=O)CSc2ncc3c(n2)-c2cc(Cl)ccc2N(C)S3(=O)=O)c1 | 92% (inactive)
90 | CCOc1ccc(C(=O)Nc2ccc(S(=O)(=O)N3CCOCC3)cc2)cc1OCC | 72% (inactive)
